# ClpP mod – qHTS Assay for Activators of ClpP | ATP-dependent Clp protease proteolytic subunit (Bacillus subtilis (strain 168)), P80244 | purified B. subtilis ClpP, FRET peptide cleavage, 20 min | Potency, µM (highest dose often 57.5 µM) | actives 1.9% (n = 340,000) | AID 651965, 2013; active = well fitted falling curve with a large enough effect; inconclusive = small, poorly fitted or top-dose-only effect; inactive = no such curve, though single readings can be large or run the other way; also: the source files actives as falling curves though it sought activators and does not explain the sign; nearly all actives have a fitted effect of over 65% in size
#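 ClpP 10 microg/mL final, pH 8 Tris/KCl buffer with BSA, glycerol, Tween-20; compound pinned in; FRET-FV substrate; RT 20 min; Ex320/Em430; ΔFRET vs ADEP 5.8 microM, DMSO, no enzyme.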
# KCNH2 3.1 inh – KCNH2 3.1 (human) potassium channel inhibition. U2OS KCNH2 3.1, thallium flux FluxOr; active compounds read low. AID 720553. activity change, % (tested at about 1.8 µM). actives 0.95% (n = 340,000);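 active = maximum activity change below -70%; inconclusive = maximum activity change from -70% to -50%; inactive = maximum activity change above -50%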;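 also: thallium influx rate constant from kinetic fluorescence after stimulation buffer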
#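 Kinetic fluorescence (2 min after stimulation buffer) measures Tl+ influx through KCNH2 3.1 expressed by viral transduction in U2OS cells; the rate constant is normalized against DMSO controls serving as positive and negative references.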
# TRPV1 agonist – activates the human vanilloid receptor TRPV1; TRPV1-expressing cells, Fluo-8 calcium influx, agonist mode; Q8NER1; actives 0.19% (n = 320,000); activation, % at 8.33 µM; in the data active = activation above about 80%; inconclusive = between about 30% and that limit
#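 Cells expressing TRPV1 were dye-loaded with Fluo-8 and read kinetically: 10 s baseline, 3 min after compound (agonist portion), then 2 min after EC20 capsaicin (allosteric enhancer portion). Calcium-bound dye fluorescence at 480/520 nm.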
# p53 reactivator – restores transcriptional activity of mutant p53 | H1299 p53-A138V BP100-luciferase reporter, luminescence, 24 h | AID 504706 | actives 0.063% (n = 320,000) | Potency, µM (doses to about 92.2 µM), usual class: activators; active = well fitted activation curve with a large enough effect; inconclusive = small, poorly fitted or top-dose-only effect; inactive = no such curve, though single readings can be large or run the other way; also: nearly all actives have a fitted effect of over 45% in size
#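 p53-null H1299 cells stably carrying temperature-sensitive p53-A138V and a BP100-luciferase reporter were pinned with compounds (4-point, 1:5 series) and held 24 hrs at 37 deg C. Luminescence was read 10 min after detection reagent.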
# TRPV1 potentiator – human TRPV1 potentiation. TRPV1-expressing cells, Fluo-8 calcium influx, capsaicin EC20 potentiation. Q8NER1. potentiation, % at 8.33 µM. AID 540277. actives 0.02% (n = 320,000); in the data active = potentiation above about 80%; inconclusive = between about 30% and that limit
#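 Cells expressing TRPV1 were dye-loaded with Fluo-8 and read kinetically: 10 s baseline, 3 min after compound (agonist portion), then 2 min after EC20 capsaicin (allosteric enhancer portion). Calcium-bound dye fluorescence at 480/520 nm.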
# KCNH2 WT inh – KCNH2 (human, wildtype) channel inhibition | U2OS, BacMam KCNH2, thallium flux FluxOr; active compounds read low | actives 0.37% (n = 340,000) | activity change, % at 1.84 µM | AID 720551 | Q12809;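 active = maximum activity change below -70%; inconclusive = maximum activity change between -70% and -50%; inactive = maximum activity change above -50%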
#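 U2OS cells were transduced with wild-type KCNH2 virus (2.03 x 10^8 / mL) for 4 h at room temperature, then cultured overnight at 37 C. Thallium flux was read with FluxOr dye. Rate constants were normalized to DMSO controls.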
# A number is an active result; n = inactive; u = inconclusive; x = no result given. Compounds with a hit are over-represented: about 2.6% of the library has one in this group of screens.
SMILES,ClpP mod,KCNH2 3.1 inh,TRPV1 agonist,p53 reactivator,TRPV1 potentiator,KCNH2 WT inh
CC(=O)N1CCC2(CC1)CC(=O)c1cc(OCC(=O)NCc3ccc(C)cc3)ccc1O2,28µM,n,n,n,n,n
OC(c1ccc(F)cc1)c1nc(-c2cccc(F)c2)cs1 (configuration not stated),n,x,x,x,x,x
CCN(C[C@H]1N[C@@](CC)(C(=O)OC)[C@H]2C(=O)N(Cc3ccccc3)C(=O)[C@@H]12)S(=O)(=O)c1ccc(OC(F)(F)F)cc1,n,n,x,n,x,-276.9
CSc1ccccc1OCc1cc(C(=O)NC(C)CCn2cccn2)no1 (configuration not stated),n,n,n,n,n,n
COc1ccc(NC(=O)Cn2cnc3ccc(S(=O)(=O)N4CCC(C)CC4)cc3c2=O)cc1Cl,n,x,x,x,x,x
O=S(=O)(Nc1ncn[nH]1)c1ccc(Cl)cc1,n,-85.0,n,n,n,n
O=C(Nc1ccccc1F)N(CCCN1CCOCC1)Cc1cc2cc3c(cc2[nH]c1=O)OCCO3,20µM,n,n,n,n,n
Cc1cc(/C=C2\Cc3ccccc3C2=O)c(C)n1-c1ccccc1,n,n,86.0,u,n,n
CCOc1ccccc1-c1nc(Cn2c(=O)cc(C)c3c(C)nn(-c4ccccc4)c32)c(C)o1,n,x,x,x,x,x
CCOC(=O)C1CCN(c2ncnc3c2oc2ccccc23)CC1,n,n,n,u,n,n
COc1cc(NC(=O)[C@@H]2O[C@H](CO)[C@@H](O)[C@H]2O)cc(OC)c1OC,n,x,x,x,x,x
COC(=O)c1ccccc1NC(=O)Cn1c(=O)n(CCCC(=O)NCc2ccccc2Cl)c(=O)c2ccccc21,n,x,x,x,x,x
Oc1ccccc1CNc1cnc2ccccc2c1,28µM,n,n,u,n,n
CCOC(=O)c1cnn(-c2nc(-c3ccccc3)cs2)c1C(F)(F)F,31.6µM,n,n,n,n,n
CC1CCCN(c2nc(-c3cccnc3)nc3scc(-c4ccccc4)c23)C1 (configuration not stated),14.1µM,n,n,n,n,n
Cc1ccc(NC(=O)c2cc(S(=O)(=O)N3CCC4(CC3)OCCO4)ccc2F)cc1Cl,n,x,x,x,x,x
Cc1ccc(-c2cn3ccc(C)cc3n2)cc1,n,x,x,x,x,x
CC(=O)C1=C(c2ccccc2)N(C(C)=O)n2c(nnc2C2CCCCC2)S1,n,x,x,x,x,x
CC1CN(c2ccc(Cl)cc2)c2nc3c(c(=O)n(CC(=O)O)c(=O)n3C)n2C1 (configuration not stated),n,x,x,x,x,x
O=[N+]([O-])c1ccc(COc2ccc(CN3CCOCC3)cc2)cc1,n,n,x,x,x,n
N#Cc1ccccc1NC(=O)Nc1ccc(Cl)cc1,u,n,n,n,n,n
Cc1ccc(S(=O)(=O)c2nnn3c2nc(NCc2ccc(F)cc2)c2sccc23)cc1C,28µM,x,x,x,x,x
Cc1ccc2nc(-c3ccc(NC(=O)C(C)N4C(=O)c5ccccc5C4=O)cc3)sc2c1 (configuration not stated),25µM,n,n,u,n,n
CCCS(=O)(=O)c1ncc(Cl)c(C(=O)N2CCN(c3ccc(OC)cc3)CC2)n1,n,x,x,x,x,x
Cc1cnc(C)c(Nc2nc(C(N)Cc3ccc(Cl)cc3)cs2)n1 (configuration not stated),n,x,x,x,x,x
SMILES,ClpP mod,KCNH2 3.1 inh,TRPV1 agonist,p53 reactivator,TRPV1 potentiator,KCNH2 WT inh
CCC(NC(=O)c1ccc([N+](=O)[O-])cc1[N+](=O)[O-])c1ccccc1 (configuration not stated),n,n,n,n,n,n
CCN(CC)c1ccc2cc(-c3nnc(-c4ccccc4)o3)c(=O)oc2c1,n,n,101.0,u,n,-96.0
COc1ccccc1-c1c(C(F)(F)F)oc2c(CN3CCCCC3C)c(O)ccc2c1=O (configuration not stated),n,x,x,x,x,x
COc1ccccc1NC(=O)Cn1c(=O)n(-c2cccc(Cl)c2)c(=O)c2c1c1cc(C)ccc1n2C,n,x,x,x,x,x
COc1ccc(-n2c(=O)c3ccc(C(=O)NCc4ccc(C)cc4)cc3n(Cc3cccc(Cl)c3)c2=O)cc1,n,x,x,x,x,x
COc1ccc(-c2cc(OC(=O)c3cccc(Cl)c3)c3c(C)oc(C)c3c(=O)c2)cc1,n,x,x,x,x,x
COc1ccc(Cl)cc1-c1cc(C(=O)NCc2cccs2)[nH]n1,n,x,x,x,x,x
COC(=O)Cc1c(C)c2ccc(OC(C)C)cc2oc1=O,n,n,n,n,n,n
Cc1c(C)n(Cc2ccccc2)c2ccc(C(=O)NCC(C)c3ccccc3)cc12 (configuration not stated),20µM,x,x,x,x,x
CCc1nc2ccc(C(=O)NCc3ccc(OC)cc3)cn2c1N(C)C(=O)Cc1ccccc1,n,x,x,x,x,x
CSc1nnc(-c2cnccn2)n1C,n,-97,n,n,n,n
COC(=O)C1=CNC=C(C(=O)OC)C1c1ccc(C(=O)OC)cc1,28.2µM,n,n,n,n,n
Cc1cc(C)n2nc(-c3ccc(Br)cc3)cc2n1,n,n,n,n,n,n
Cc1ccc(-n2cnc3cc(NCc4cccs4)ccc32)cc1,22µM,n,n,u,n,n
Cc1cccc(N/C(N)=N/c2nc(C)cc(C)n2)c1,32µM,n,x,n,x,n
O=C(CSc1ccc(Cl)cc1)N1CCN(c2ccc([N+](=O)[O-])cc2Cl)CC1,n,-88.1,n,n,n,u
Cc1cccc(NC(=O)COC(=O)Cc2cccs2)c1C,25.1µM,n,n,n,n,n
O=C(Oc1ccc(Cl)c2cccnc12)N1CCCCC1,u,n,n,u,n,n
COc1cccc2sc(=NC(=O)CCS(=O)(=O)c3ccc(C)cc3)n(C)c12,3.16µM,n,n,n,n,n
C/C=C(/CCC1NCCc2c1[nH]c1ccccc21)[Si](C)(C)C (configuration not stated),n,n,x,x,x,n
O=C(CNC(=O)c1ccccc1F)OCC(=O)N1CCCCC1,25µM,n,n,n,n,n
Cc1ccsc1-c1nc(-c2ccccc2)c(-c2ccccc2)[nH]1,28µM,n,n,n,n,n
Cc1cc(C=C2C(=O)c3ccccc3C2=O)c(C)n1-c1ccccc1,n,n,n,n,n,n
C#CC[N+]1(CC#Cc2ccccc2)CCCC1,n,n,n,n,n,n
COc1ccc(Cl)cc1NC(=O)c1c(C(=O)Nc2cccc(C)c2C)sc2nc(C)cc(=O)n12,n,x,x,x,x,x
Cc1csc(NC(=O)c2ccco2)n1,22.4µM,n,n,n,n,n
CCC1CCc2sc(C(=O)O)cc2C1 (configuration not stated),n,n,n,n,n,n
COc1ccc2c(c1)c1c(c(=O)n(Cc3ccccc3)c(=O)n1CC(=O)Nc1ccc(C)cc1C)n2C,n,x,x,x,x,x
COc1ccc(NC(=O)CCCSc2nc(-c3ccco3)cc(C(F)(F)F)n2)cc1OC,n,n,83.2,n,n,n

# Assay outcomes: PubChem, National Center for Advancing Translational Sciences (NCATS)
